Data reported in PubChem BioAssay (NCI).
Compounds without any hit were thinned out: in the full panel of roughly 79,000, 15% have a hit. A number with no mark means an inactive call. Calls of active or inactive are those of the source. Rule as the data show it: active = growth inhibition above about 70%; inactive = the rest.

Columns and labels:
[1] = NCI Yeast Anticancer Drug Screen. Data for the rad50 strain (AID 155);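 also: 0% = growth of vehicle-only cultures of the same strain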; details: S. cerevisiae rad50 strain growth inhibition, active compounds read high
Procedure, shortened: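 Relative growth inhibition (compound vs vehicle) was measured in yeast with a defined repair-gene alteration.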

[2] = NCI Yeast Anticancer Drug Screen. Data for the mec2-1 strain (AID 157); details: S. cerevisiae mec2-1 strain, active compounds read high
Procedure, shortened: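 Mutant yeast (mec2-1) grown with compound; growth inhibition relative to vehicle control reported.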

[3] = NCI Yeast Anticancer Drug Screen. Data for the sgs1 mgt1 strain (AID 161);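 also: 0% = growth of cultures given vehicle only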; details: S. cerevisiae sgs1 mgt1 strain, active compounds read high
Procedure, shortened: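 Growth of a repair-deficient yeast mutant was monitored after compound treatment and expressed as inhibition relative to vehicle-treated cultures.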

[4] = NCI Yeast Anticancer Drug Screen. Data for the cln2 rad14 strain (AID 165);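 also: 0% = growth equal to vehicle treated cultures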; details: S. cerevisiae cln2 rad14 strain, active compounds read high
Procedure, shortened: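 Readout is yeast growth inhibition versus vehicle-treated controls, using a strain with cln2 and rad14 alterations exposed to compound.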

[5] = NCI Yeast Anticancer Drug Screen. Data for the bub3 strain (AID 167); details: S. cerevisiae bub3 mutant strain, active compounds read high
Procedure, shortened: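 Screening used yeast with an engineered genetic alteration affecting cell cycle control. Compound-exposed cultures were compared with vehicle cultures, and reduced growth was taken as inhibition.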

[6] = NCI Yeast Anticancer Drug Screen. Data for the mlh1 rad18 strain (AID 175); details: S. cerevisiae mlh1 rad18 strain growth inhibition, active compounds read high
Procedure, shortened: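 Genetically defined yeast (DNA repair-deficient) exposed to compounds; growth inhibition determined relative to vehicle.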

[7] = at 5.0 µM (retest, dose inferred, filed as 0.5)
[8] = at 50.0 µM (retest, dose inferred, filed as 5.0)

Cc1nc(N)sc1N=Nc1ccc(Cl)cc1Cl
growth inhibition [1, 7]: 4% | growth inhibition [1, 8]: 90% (active) | growth inhibition ([1]; at 50.0 µM): 82.5% (active) | growth inhibition [2, 7]: 1% | growth inhibition [2, 8]: 90% (active) | growth inhibition ([2]; at 50.0 µM): 76.4% (active) | growth inhibition [3, 7]: 4% | growth inhibition [3, 8]: 94% (active) | growth inhibition ([3]; at 50.0 µM): 84.2% (active) | growth inhibition [4, 7]: 2% | growth inhibition [4, 8]: 48% | growth inhibition ([4]; at 50.0 µM): 84.3% (active) | growth inhibition [5, 7]: 1% | growth inhibition [5, 8]: 55% | growth inhibition ([5]; at 50.0 µM): 81.7% (active) | growth inhibition [6, 7]: 16% | growth inhibition [6, 8]: 97% (active) | growth inhibition ([6]; at 50.0 µM): 93.4% (active)

CS(=O)(=O)OCCN(CCOS(C)(=O)=O)c1ccc(C=Nc2cccc(Br)c2)c(Cl)c1
growth inhibition [1, 7]: 1% | growth inhibition [1, 8]: 22% | growth inhibition ([1]; at 50.0 µM): 41.5% | growth inhibition [2, 7]: -3% | growth inhibition [2, 8]: 1% | growth inhibition ([2]; at 50.0 µM): -2.3% | growth inhibition [3, 7]: -3% | growth inhibition [3, 8]: 12% | growth inhibition ([3]; at 50.0 µM): 2.5% | growth inhibition [4, 7]: -4% | growth inhibition [4, 8]: -4% | growth inhibition ([4]; at 50.0 µM): -49.9% | growth inhibition [5, 7]: 0% | growth inhibition [5, 8]: 1% | growth inhibition ([5]; at 50.0 µM): 6.85% | growth inhibition [6, 7]: 5% | growth inhibition [6, 8]: 36% | growth inhibition ([6]; at 50.0 µM): 68.5%

Cc1ccc(C)c(N(c2ccccc2[N+](=O)[O-])S(C)(=O)=O)c1
growth inhibition [1, 7]: 5% | growth inhibition [1, 8]: 20% | growth inhibition ([1]; at 50.0 µM): 99.5% (active) | growth inhibition [2, 7]: 19% | growth inhibition [2, 8]: 36% | growth inhibition ([2]; at 50.0 µM): 99.5% (active) | growth inhibition [3, 7]: 5% | growth inhibition [3, 8]: 22% | growth inhibition ([3]; at 50.0 µM): 99.6% (active) | growth inhibition [4, 7]: 5% | growth inhibition [4, 8]: 21% | growth inhibition ([4]; at 50.0 µM): 99.3% (active) | growth inhibition [5, 7]: -2% | growth inhibition [5, 8]: 16% | growth inhibition ([5]; at 50.0 µM): 99.4% (active) | growth inhibition [6, 7]: -5% | growth inhibition [6, 8]: 10% | growth inhibition ([6]; at 50.0 µM): 99.2% (active)

COc1ccc2c(c1)[n+]([O-])c(-c1ccc(C)cc1)c(N)[n+]2[O-]
growth inhibition [1, 7]: 17% | growth inhibition [1, 8]: 98% (active) | growth inhibition ([1]; at 50.0 µM): 99.4% (active) | growth inhibition [2, 7]: 22% | growth inhibition [2, 8]: 99% (active) | growth inhibition ([2]; at 50.0 µM): 99.5% (active) | growth inhibition [3, 7]: 38% | growth inhibition [3, 8]: 100% (active) | growth inhibition ([3]; at 50.0 µM): 99.3% (active) | growth inhibition [4, 7]: 34% | growth inhibition [4, 8]: 96% (active) | growth inhibition ([4]; at 50.0 µM): 98.8% (active) | growth inhibition [5, 7]: 75% (active) | growth inhibition [5, 8]: 99% (active) | growth inhibition ([5]; at 50.0 µM): 99.4% (active) | growth inhibition [6, 7]: 63% | growth inhibition [6, 8]: 98% (active) | growth inhibition ([6]; at 50.0 µM): 99.2% (active)

O=C1Oc2cc3c(c4cccc1c24)OCN(c1ccccc1)C3
growth inhibition [1, 7]: -22% | growth inhibition [1, 8]: 25% | growth inhibition ([1]; at 50.0 µM): 62.5% | growth inhibition [2, 7]: -24% | growth inhibition [2, 8]: 19% | growth inhibition ([2]; at 50.0 µM): 49.9% | growth inhibition [3, 7]: -11% | growth inhibition [3, 8]: 18% | growth inhibition ([3]; at 50.0 µM): 78.2% (active) | growth inhibition [4, 7]: -15% | growth inhibition [4, 8]: 15% | growth inhibition ([4]; at 50.0 µM): 35% | growth inhibition [5, 7]: -17% | growth inhibition [5, 8]: 25% | growth inhibition ([5]; at 50.0 µM): 49% | growth inhibition [6, 7]: -5% | growth inhibition [6, 8]: 49% | growth inhibition ([6]; at 50.0 µM): 58%

COc1ccc(C2COc3c(ccc(O)c3O)C2)cc1 (stereo not given)
growth inhibition [1, 7]: 1% | growth inhibition [1, 8]: 99% (active) | growth inhibition ([1]; at 50.0 µM): 93.3% (active) | growth inhibition [2, 7]: 9% | growth inhibition [2, 8]: 99% (active) | growth inhibition ([2]; at 50.0 µM): 97.3% (active) | growth inhibition [3, 7]: -2% | growth inhibition [3, 8]: 97% (active) | growth inhibition ([3]; at 50.0 µM): 94.7% (active) | growth inhibition [4, 7]: 11% | growth inhibition [4, 8]: 98% (active) | growth inhibition ([4]; at 50.0 µM): 89.2% (active) | growth inhibition [5, 7]: 11% | growth inhibition [5, 8]: 98% (active) | growth inhibition ([5]; at 50.0 µM): 81.4% (active) | growth inhibition [6, 7]: 1% | growth inhibition [6, 8]: 98% (active) | growth inhibition ([6]; at 50.0 µM): 96.8% (active)

CN(C)CCC(/C=C/c1ccccc1)=N\Nc1ccc(Cl)cc1
growth inhibition [1, 7]: 27% | growth inhibition [1, 8]: 99% (active) | growth inhibition ([1]; at 50.0 µM): 99.2% (active) | growth inhibition [2, 7]: 17% | growth inhibition [2, 8]: 99% (active) | growth inhibition ([2]; at 50.0 µM): 99% (active) | growth inhibition [3, 7]: 56% | growth inhibition [3, 8]: 100% (active) | growth inhibition ([3]; at 50.0 µM): 99.1% (active) | growth inhibition [4, 7]: 12% | growth inhibition [4, 8]: 99% (active) | growth inhibition ([4]; at 50.0 µM): 99.2% (active) | growth inhibition [5, 7]: 46% | growth inhibition [5, 8]: 99% (active) | growth inhibition ([5]; at 50.0 µM): 99.3% (active) | growth inhibition [6, 7]: 42% | growth inhibition [6, 8]: 99% (active) | growth inhibition ([6]; at 50.0 µM): 85.3% (active)

CSc1nc(NC2OC(CO)C(O)C(O)C2O)c(Cl)c(=O)[nH]1 (stereo not given)
growth inhibition [1, 7]: -1% | growth inhibition [1, 8]: -1% | growth inhibition ([1]; at 50.0 µM): 42.1% | growth inhibition [2, 7]: 0% | growth inhibition [2, 8]: -1% | growth inhibition ([2]; at 50.0 µM): 4.45% | growth inhibition [3, 7]: -2% | growth inhibition [3, 8]: 0% | growth inhibition ([3]; at 50.0 µM): 12.4% | growth inhibition [4, 7]: 1% | growth inhibition [4, 8]: -2% | growth inhibition ([4]; at 50.0 µM): -3.85% | growth inhibition [5, 7]: -1% | growth inhibition [5, 8]: 4% | growth inhibition ([5]; at 50.0 µM): -1.4% | growth inhibition [6, 7]: 2% | growth inhibition [6, 8]: -1% | growth inhibition ([6]; at 50.0 µM): 1.05%

COc1ccc2c(c1)n([O-])c1cc(C#N)ccc1[n+]2=O
growth inhibition [1, 7]: 94% (active) | growth inhibition [1, 8]: 97% (active) | growth inhibition ([1]; at 50.0 µM): 96.1% (active) | growth inhibition [2, 7]: 50% | growth inhibition [2, 8]: 97% (active) | growth inhibition ([2]; at 50.0 µM): 45.6% | growth inhibition [3, 7]: 41% | growth inhibition [3, 8]: 80% (active) | growth inhibition ([3]; at 50.0 µM): 35.9% | growth inhibition [4, 7]: 17% | growth inhibition [4, 8]: 59% | growth inhibition ([4]; at 50.0 µM): -11.7% | growth inhibition [5, 7]: 33% | growth inhibition [5, 8]: 87% (active) | growth inhibition ([5]; at 50.0 µM): 44.9% | growth inhibition [6, 7]: 73% (active) | growth inhibition [6, 8]: 96% (active) | growth inhibition ([6]; at 50.0 µM): 28.6%

C/C(=N\NC(=S)N(C)C)c1cccnn1
growth inhibition [1, 7]: 95% (active) | growth inhibition [1, 8]: 99% (active) | growth inhibition ([1]; at 50.0 µM): 84.8% (active) | growth inhibition [2, 7]: 91% (active) | growth inhibition [2, 8]: 99% (active) | growth inhibition ([2]; at 50.0 µM): 91.4% (active) | growth inhibition [3, 7]: 92% (active) | growth inhibition [3, 8]: 98% (active) | growth inhibition ([3]; at 50.0 µM): 87.3% (active) | growth inhibition [4, 7]: 94% (active) | growth inhibition [4, 8]: 95% (active) | growth inhibition ([4]; at 50.0 µM): 86.8% (active) | growth inhibition [5, 7]: 95% (active) | growth inhibition [5, 8]: 99% (active) | growth inhibition ([5]; at 50.0 µM): 89.5% (active) | growth inhibition [6, 7]: 96% (active) | growth inhibition [6, 8]: 99% (active) | growth inhibition ([6]; at 50.0 µM): 83.2% (active)
